Assay in all cases: qHTS profiling for inhibitors of Plasmodium falciparum proliferation (AID 504749); further: nearly all actives have a fitted effect of over 60% in size
What all share (conditions): P. falciparum in erythrocytes, SYBR Green DNA, 72 h; series mostly up to 28.7 µM

For one experiment, the system named is CP192. The method in brief: (§1)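 P. falciparum-infected erythrocytes (0.3% parasitemia, 2.5% hematocrit final) were exposed to compounds for 72 h at 37 C in 5% CO2, then lysed with SYBR Green buffer overnight at room temperature; parasite DNA fluorescence was normalized to artemisinin and DMSO controls.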
Another experiment relates to CP194. The method, boiled down: as §1
The subject of a further experiment is CP201. The method, boiled down:
as §1

A further experiment relates to CP211. The method, boiled down: as §1
The next experiment has as its system CP215. The method, boiled down: as §1
A further experiment deals with CP217. The method in brief: as §1
The subject of another experiment is CP237. The method, boiled down: as §1
The next experiment concerns CP238. The method, boiled down: as §1
In the next experiment the test system is CP247. The method, boiled down:
as §1

For a further experiment, the system named is CP250. The method in brief:
as §1

A further experiment concerns CP252. The method, boiled down: as §1
In a further experiment the test system is CP260. The method in brief: as §1
For the next experiment, the system named is CP262. The method in brief: as §1
The test system of a further experiment is CP265. The method, boiled down:
as §1

Another experiment concerns CP266. The method in brief: as §1
In the next experiment the test system is CP268. The method in brief:
as §1

A further experiment has as its system CP269. The method, boiled down:
as §1

The subject of a further experiment is CP286. The method, boiled down:
as §1

In the next experiment the test system is CP256. The method in brief: as §1
A further experiment relates to CP203. The method in brief:
as §1

Structures are written as SMILES. Inconclusive results are not listed. The source made the active and inactive calls. The call rests on the fitted dose curve; in most records, active means well fitted inhibition curve with a large enough effect; inconclusive means small, poorly fitted or top-dose-only effect; inactive means flat fitted curve, though single readings scatter.
Potency means the concentration at half of the fitted maximal effect.

Take `CN(C)/N=N/c1nc[nH]c1C(N)=O`: the Potency result with CP192, in the experiment on CP194, in the experiment on CP201, in the experiment on CP211, in the experiment on CP215 and in the experiment with CP217 was “inactive” in each case. Further, the Potency entry with CP237, with CP238, in the experiment with CP247, in the experiment on CP250, in the experiment on CP252 and with CP260 was “inactive” in each case. Besides, the Potency entry in the experiment with CP262, with CP265, with CP266, in the experiment with CP268, in the experiment with CP269 and in the experiment with CP286 was “inactive” each time.

As to `Cc1cccc(C)c1NC(=O)CN1CCN(CCCC(c2ccc(F)cc2)c2ccc(F)cc2)CC1`, the Potency result in the experiment on CP192, in the experiment with CP201, with CP211, in the experiment on CP215, in the experiment with CP238 and in the experiment with CP247 was “inactive” throughout. Moreover, the Potency result with CP250, with CP252, with CP256, in the experiment on CP260, in the experiment on CP265 and with CP266 was “inactive” throughout. Further, the Potency entry in the experiment on CP268 and in the experiment on CP286 was “inactive” throughout.

Regarding `CN=C(NC#N)Nc1ccc(C2=NNC(=O)CC2C)cc1` (stereo not given), the Potency entry in the experiment with CP192, with CP194, in the experiment on CP201, with CP211, in the experiment on CP215 and with CP266 was “inactive” each time. The Potency result in the experiment on CP268 and in the experiment with CP269 was “inactive” throughout.

`Cc1ccc(O)c2ncccc12`: the Potency entry in the experiment with CP192, in the experiment with CP201, in the experiment with CP203, with CP211, in the experiment on CP215 and in the experiment with CP217 was “inactive” in each case. Further, the Potency result in the experiment on CP237, with CP238, in the experiment with CP247, with CP250, with CP252 and with CP256 was “inactive” each time. For the same compound, the Potency entry in the experiment with CP262, in the experiment on CP265, with CP266, in the experiment on CP268 and in the experiment on CP269 was “inactive” in each case.

With `N[C@H](CO)C(=O)O`, the Potency entry with CP192, in the experiment on CP194, in the experiment on CP201, with CP211, in the experiment on CP217 and in the experiment on CP237 was “inactive” in each case. Further, the Potency entry in the experiment with CP238, in the experiment with CP247, in the experiment on CP250, in the experiment on CP252, in the experiment with CP256 and in the experiment on CP260 was “inactive” in each case. Moreover, the Potency entry in the experiment on CP262, with CP265, in the experiment on CP266, in the experiment with CP269 and with CP286 was “inactive” each time.

Turning to `CCN(CC)CCNC(=O)COc1ccc(Cl)cc1`, the Potency result in the experiment with CP192, with CP201, in the experiment on CP211, with CP215, with CP256 and in the experiment with CP262 was “inactive” throughout. The Potency entry with CP266, in the experiment on CP268 and in the experiment with CP269 was “inactive” in each case.

On to `CCN(CC)CCOC(=O)C(c1ccccc1)C1CCCCC1` (stereo not given), for which the Potency result in the experiment on CP192, with CP201, in the experiment on CP211, in the experiment on CP217, in the experiment on CP237 and in the experiment on CP238 was “inactive” in each case. Moreover, the Potency entry in the experiment with CP247, in the experiment on CP250, in the experiment on CP252, in the experiment with CP256, in the experiment on CP262 and in the experiment on CP265 was “inactive” throughout. Moreover, the Potency entry in the experiment on CP266, in the experiment with CP269 and in the experiment on CP286 was “inactive” each time.

For the compound `Cc1c(C)n(Cc2ccccc2)c2ccc(C(=O)OCCN(C)C)cc12`, the Potency result in the experiment on CP192, in the experiment on CP194, in the experiment on CP203, with CP211, in the experiment on CP217 and in the experiment with CP237 was “inactive” throughout. Also, the Potency entry in the experiment on CP238, in the experiment on CP247, in the experiment on CP250, in the experiment with CP252, with CP256 and with CP260 was “inactive” throughout. The Potency result with CP262, in the experiment on CP265, in the experiment with CP268, in the experiment with CP269 and in the experiment with CP286 was “inactive” in each case.

Turning to `Cc1c(C)n(CCN(C)C)c2ccc(C(=O)OCCN(C)C)cc12`, the Potency result in the experiment on CP192, in the experiment with CP194, in the experiment on CP201, in the experiment on CP211, in the experiment with CP215 and with CP217 was “inactive” each time. For the same compound, the Potency result in the experiment on CP238, in the experiment on CP247, in the experiment with CP250, with CP252, in the experiment with CP256 and in the experiment with CP262 was “inactive” throughout. In addition, the Potency entry in the experiment with CP265, with CP266, in the experiment on CP268, in the experiment with CP269 and in the experiment with CP286 was “inactive” each time. Further, in the experiment on CP237, the Potency was 11.2 µM (active).

As for `CN(C(=O)CN(CCO)CC(=O)N(C)C(C)(C)Cc1ccccc1)C(C)(C)Cc1ccccc1`, the Potency entry with CP192, in the experiment with CP201, in the experiment on CP211, in the experiment with CP215, in the experiment with CP238 and with CP247 was “inactive” in each case. Further, the Potency result with CP250, in the experiment with CP252, in the experiment with CP256, in the experiment with CP260, in the experiment on CP262 and in the experiment with CP265 was “inactive” in each case. Besides, the Potency result in the experiment on CP266 and in the experiment on CP269 was “inactive” each time.

Regarding `COc1cccc(CCc2ccccc2OCC(CN(C)C)OC(=O)CCC(=O)O)c1` (stereo not given), the Potency with CP192 is 16.9 µM (active); with CP194, 4.78 µM (active); with CP203 it was 3.38 µM (active); in the experiment with CP211 it was 7.57 µM (active); with CP215, 8.49 µM (active); in the experiment on CP217, 7.94 µM (active). Also, the Potency with CP237 was 1.12 µM (active); with CP238, 7.08 µM (active); in the experiment on CP247 it was 5.62 µM (active); in the experiment on CP250, 11.2 µM (active); in the experiment with CP252, 8.91 µM (active); in the experiment with CP256 it was 11.2 µM (active). The Potency is 3.55 µM (active) with CP260; 12 µM (active) with CP262; 7.08 µM (active) in the experiment with CP265; 7.57 µM (active) with CP268; 6.75 µM (active) in the experiment on CP269; 5.62 µM (active) in the experiment with CP286.

These data come from PubChem BioAssay (NCATS).
